Test results reported in PubChem BioAssay (NCATS).
Several values for one entry are separate records, joined by “and”; a condition that tells them apart may be missing. Equal entries are not always repeated. Results filed as inconclusive are left out. Activity calls are given as the source filed them. Unless noted, calls follow the shape of the dose curve; as a rule, active = well fitted curve in the direction sought with a large enough effect; inconclusive = small, poorly fitted or top-dose-only effect, or another doubt; inactive = no such curve, though single readings can be large; an effect the other way counts as inactive or inconclusive.

What was measured:
[1] = Cell Viability - HepG2 (AID 433; calls by dose curve;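 also: potency is read from the fitted curve at half-maximal effect; cells exposed to compound for 40 hours; potency for ATP loss meaning cytotoxicity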); details: qHTS
Summary of the method: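 Cytotoxicity read as ATP loss (CellTiter-Glo luminescence) after 40 hr compound exposure of HepG2, 1500 cells/well, 37 °C. AC50 by Hill equation; 0% set by DMSO, 100% inhibition by 100 uM tamoxifen.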

[2] = Cellular Toxicity (caspase-3) HUV-EC-C (AID 656); details: HUV-EC-C cells, caspase-3 activation (apoptosis), vehicle = 0, 100 µM tamoxifen = 100%; series mostly up to 92.2 µM;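 also: 0% = DMSO basal and 100% = 100 µM tamoxifen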
Summary of the method: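 Luminescent Caspase-Glo 3/7 readout after 16 h, 37 °C compound exposure of HUV-EC-C endothelial cells, 1000 per well, complete medium. AC50 derived by Hill fitting, with DMSO as baseline and 100 uM tamoxifen as full activation.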

[3] = Cellular Toxicity (caspase-3) SHSY5Y (AID 657); details: SH-SY5Y caspase-3 activation, DMSO zero, 10 µM staurosporine = 100%; series mostly up to 91.7 µM
Summary of the method: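 Luminescent Caspase-Glo 3/7 read-out, 1 hr room temperature, follows 16 hours of compound treatment of SH-SY5Y cells at 37 °C. Normalization: DMSO basal, 10 uM staurosporine as 100%; AC50 values from Hill-equation concentration-response fits.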

[4] = Cellular Toxicity (caspase-3) MRC-5 (AID 659); details: MRC-5 cells, luminescence, normalized: DMSO 0%, 10 µM staurosporine 100%; series mostly up to 91.7 µM
Summary of the method: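 MRC-5 fibroblasts, 1500/well; 16 h cpd, 37 °C; Caspase-Glo 3/7, 1 h RT; lumi read. Norm: DMSO = 0%, 10 uM staurosporine = 100%. Hill-fit AC50 from qHTS conc-response.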

[5] = target: Cytochrome P450 3A4 (Homo sapiens) (UniProt P08684); test: qHTS Assay for Inhibitors and Substrates of Cytochrome P450 3A4 (AID 884); details: recombinant CYP3A4, Luciferin-PPXE luminescence; series mostly up to 57.1 µM; also: nearly all actives have a fitted effect of over 50% in size; also: potency is read from the fitted curve at half-maximal effect
Cytochrome P450 3A4 (Homo sapiens), sequence (P08684 whole entry, looked up): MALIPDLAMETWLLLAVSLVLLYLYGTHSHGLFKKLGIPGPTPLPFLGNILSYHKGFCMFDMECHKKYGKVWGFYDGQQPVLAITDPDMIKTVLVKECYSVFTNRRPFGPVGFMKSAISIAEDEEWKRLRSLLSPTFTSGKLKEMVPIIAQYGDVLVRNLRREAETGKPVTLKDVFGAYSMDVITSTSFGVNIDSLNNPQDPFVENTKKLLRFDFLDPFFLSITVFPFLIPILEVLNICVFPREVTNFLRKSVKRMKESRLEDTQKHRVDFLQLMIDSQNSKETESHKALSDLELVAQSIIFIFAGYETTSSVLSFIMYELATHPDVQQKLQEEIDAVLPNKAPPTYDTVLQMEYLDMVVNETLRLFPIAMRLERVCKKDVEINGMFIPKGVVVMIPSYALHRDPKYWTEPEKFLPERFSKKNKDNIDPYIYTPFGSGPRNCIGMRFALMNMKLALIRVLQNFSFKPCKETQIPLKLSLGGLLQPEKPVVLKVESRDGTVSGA
Summary of the method: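 Luminescent readout of luciferin produced by CYP3A4 (20 nM) dealkylation of Luciferin-PPXE, 25 uM (its KM). NADPH-driven reaction ran 60 min at RT after 10 min compound preincubation; data scaled to 57 uM ketoconazole as 100% inhibition.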

[6] = MultiTox-Fluor Cytotoxicity Assay - LYMP1-002 - Live Cells (AID 955); details: LYMP1-002 lymphoblastoid live-cell protease fluorescence viability; series mostly up to 46.1 µM; also: % is scaled to controls: 0 for no effect and ±100 for the full control effect
Summary of the method: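 Cells were seeded at 2500 per well and incubated 5 hr. Compounds were then added for 16 hr at 37 C, followed by MultiTox-Fluor reagent for 60 min at room temperature and fluorescence reading of viable-cell protease signal.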

[7] = Cell Viability - LYMP1-003 - Assay at 24 hr (AID 963); details: LYMP1-003 lymphoblastoid cell viability; series mostly up to 92.2 µM;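 also: plate controls were DMSO only for no effect and tetraoctylammonium bromide positive control for full effect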
Summary of the method: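 Cytotoxicity is scored as a concentration-dependent fall in ATP-linked luciferase signal in human lymphoblastoid LYMP1-003 cells treated 24 hr at 37 C in complete culture medium.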

[8] = Cell Viability - LYMP2-004 (AID 966); details: LYMP2-004 lymphoblastoid cell viability, qHTS; series mostly up to 92.2 µM; also: nearly all actives have a fitted effect of over 65% in size; also: potency is read from the fitted curve at half-maximal effect
Summary of the method: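 qHTS cytotoxicity: human lymphoblastoid line, 24 hr compound treatment, 37 C, complete medium. Viability read as cellular ATP via luciferase luminescence; tetraoctylammonium bromide served as positive control.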

[9] = Cell Viability - LYMP2-009 (AID 968); details: LYMP2-009 lymphoblastoid cell viability; series mostly up to 92.2 µM; also: nearly all actives have a fitted effect of over 55% in size; also: potency is read from the fitted curve at half-maximal effect
[10] = Cell Viability - LYMP2-017 (AID 972); details: LYMP2-017 lymphoblastoid cell viability; series mostly up to 92.2 µM; also: nearly all actives have a fitted effect of over 55% in size; also: potency is read from the fitted curve at half-maximal effect
Summary of the method: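 Cytotoxicity is scored as a concentration-dependent drop in cellular ATP in a human lymphoblastoid line after 24 hr treatment at 37 C. Values are AC50s from Hill-equation modelling.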

[11] = Cell Viability - LYMP2-025 (AID 976); details: LYMP2-025 lymphoblastoid cell viability; series mostly up to 92.2 µM; also: potency is read from the fitted curve at half-maximal effect
Summary of the method: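 Acute cytotoxicity is scored as a concentration-dependent fall in intracellular ATP, measured by luciferase luminescence, in human lymphoblastoid LYMP2-025 cells exposed to compound for 24 hours at 37 C. AC50 values come from standard Hill fits.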

[12] = Cell Viability - LYMP2-012 (AID 982); details: LYMP2-012 lymphoblastoid cell viability qHTS; series mostly up to 92.2 µM;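 also: cellular ATP by luciferase luminescence where a drop means cytotoxicity; cells exposed to compound for one day before reading; nearly all actives have a fitted effect of over 55% in size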; also: potency is read from the fitted curve at half-maximal effect
[13] = Cell Viability - LYMP2-016 (AID 984); details: LYMP2-016 lymphoblastoid cell viability, qHTS; series mostly up to 92.2 µM; also: nearly all actives have a fitted effect of over 55% in size; also: potency is read from the fitted curve at half-maximal effect
Summary of the method: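 Cytotoxicity was scored by luminescent ATP content (CellTiter-Glo) after 24 h compound exposure at 37 C of a human lymphoblastoid line at 2500 cells/well. Concentration-response data were fitted to the Hill equation for AC50.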

[14] = qHTS Assay for Identification of Small Molecule Inducers of Hypoxia Response (AID 2120; active = well fitted curve in the direction sought with a large enough effect in the signal ratio, with a control signal flat, not every such curve was filed as active; the % refers to the signal ratio; also: 0% is about no effect); details: hypoxia response reporter cells, beta-lactamase ratio readout; series mostly up to 104 µM
Summary of the method: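 Cell-based qHTS for reporter induction: hypoxia response element controlled beta-lactamase in ME-180 cells. Compounds incubated 17 h at 37 degrees C; activity from blue/green (460/530 nm) ratio, inducers ranked by AC50.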

[15] = qHTS assay for small molecule antagonists of retinoid X receptor alpha signaling (AID 588546); details: HEK293T RXRa-UAS-bla, beta-lactamase ratio, antagonist mode; measured here: W530 green channel, cytotoxicity proxy;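 also: cells stimulated with 9-cis-retinoic acid as agonist; % is scaled to controls: 0 for no effect and ±100 for the full control effect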
Summary of the method: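 Beta-lactamase reporter inhibition, read as CCF4 fluorescence ratio (ex 405, em 460/530 nm) after 2 h at RT. HEK293T UAS-bla cells, 2500/well, were stimulated with 9-cis-RA at 500 or 100 nM final alongside test compound for 18 h at 37 C.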

[16] = qHTS assay for environmental chemicals that activate the Aryl hydrocarbon Receptor (AhR) signaling pathway (AID 651777); details: 1A2-DRE human hepatoma cells, luciferase, 24 h; activation: stronger effect = higher value; also: nearly all actives have a fitted effect of over 15% in size; also: potency is read from the fitted curve at half-maximal effect; as to activation: % of control where 0% means no effect
Summary of the method: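 Luminescence (One-Glo, 30 min, room temperature) reports AhR-driven luciferase in stably transfected human hepatoma cells bearing DRE and CYP1A2 promoter. Cells (1,200/well) were treated with compound for 24 hr at 37 C in qHTS format.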

[17] = target: Peroxisome proliferator-activated receptor alpha (Homo sapiens) (UniProt Q07869); test: qHTS assay for small molecule agonists of the peroxisome proliferator-activated receptor alpha (PPARalpha) signaling pathway (AID 651778); details: PathHunter PPARalpha complementation, chemiluminescence, 6 h; stronger effect = higher value; also: % of control where 0% means no effect
Peroxisome proliferator-activated receptor alpha (Homo sapiens), sequence (Q07869 whole entry, looked up, the tested form may be a part): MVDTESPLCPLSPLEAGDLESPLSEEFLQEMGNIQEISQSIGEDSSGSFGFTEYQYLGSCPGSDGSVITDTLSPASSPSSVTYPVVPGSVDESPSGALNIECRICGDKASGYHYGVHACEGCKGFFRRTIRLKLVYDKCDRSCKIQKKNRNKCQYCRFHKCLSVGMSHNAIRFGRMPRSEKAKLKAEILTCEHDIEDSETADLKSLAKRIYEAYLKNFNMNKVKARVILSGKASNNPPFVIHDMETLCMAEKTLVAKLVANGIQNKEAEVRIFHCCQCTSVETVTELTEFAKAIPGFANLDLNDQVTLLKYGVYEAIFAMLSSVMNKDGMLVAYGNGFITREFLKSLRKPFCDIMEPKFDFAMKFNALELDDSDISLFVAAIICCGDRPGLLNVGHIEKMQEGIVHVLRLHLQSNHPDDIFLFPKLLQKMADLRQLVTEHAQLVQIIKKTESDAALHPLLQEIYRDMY
Summary of the method: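 Enzyme-fragment complementation assay in which ligand-bound PPARalpha translocates and forms an active enzyme that generates chemiluminescence. Cells were plated overnight, exposed to compound for 6 hr at 37 C, and then given detection reagent for 60 min at room temperature.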

[18] = qHTS assay for small molecule agonists of the antioxidant response element (ARE) signaling pathway measured by Nrf2-dependant transcriptional activity - cell viability counter screen (AID 720653; active = well fitted curve in the direction sought with a large enough effect in the repeat runs; an effect the other way counts as inactive or inconclusive; also: % is scaled to controls: 0 for no effect and ±100 for the full control effect); details: ARE-bla HepG2 viability, CellTiter-Glo ATP luminescence, 16 h; stronger effect = lower value
Summary of the method: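 ARE-bla HepG2 cells treated with compounds for 16 h at 37C; this counter screen measures viability as intracellular ATP by CellTiter-Glo luminescence after 30 min at room temperature.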

[19] = Cell Viability - Renal Proximal Tubule (AID 545); details: renal proximal tubule cells viability; series mostly up to 91.7 µM;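 also: cells exposed to compound for 40 hours; 0% = DMSO only and -100% = 100 µM tamoxifen; nearly all actives have a fitted effect of over 40% in size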
Summary of the method: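 Viability taken as intracellular ATP (CellTiter-Glo luminescence) after 40 hr, 37 °C compound treatment of primary proximal tubule cells from rat kidney, 1000 cells/well; Hill-equation fits of qHTS concentration-response data gave AC50.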

[20] = Cell Viability - LYMP1-002 - Assay at 40 hr (AID 994); details: LYMP1-002 lymphoblastoid cell viability; series mostly up to 92.2 µM;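 also: 0% = DMSO only and full inhibition = 92 µM tetraoctylammonium bromide; nearly all actives have a fitted effect of over 60% in size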
Summary of the method: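 Cells are plated at 2500 per well and rested 5 hr at 37 C. Compounds are added and incubated 40 hr at 37 C. CellTiter-Glo reagent is added for 30 min at room temperature before luminescence is read.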

Nc1ccc(-c2ccc(N)c(Cl)c2)cc1Cl
-2.3% and -7.33%: max response [15]
active: Potency [5] 15.8 µM | Potency [16] 44.7 µM
inactive: Potency [1] > 92 µM | outcome [2] | outcome [3] | outcome [4] | outcome [6] | outcome [7] | Potency [8] | Potency [9] | Potency [10] | Potency [11] | Potency [12] | Potency [13] | Potency [14] | max response [17] -4.73% and -2.04% | max response [18] -14% and -8.08%

COC(C)(C)C
-12.9%: max response [15]
inactive: Potency [1] > 92 µM | outcome [19] | outcome [2] | outcome [3] | outcome [4] | Potency [5] | outcome [6] | outcome [7] | Potency [8] | Potency [9] | Potency [10] | Potency [11] | Potency [12] | Potency [13] | Potency [20] | Potency [14] | activation [16] -1.78% | max response [17] -1.3% | max response [18] 4.13%

OCC(Cl)CCl (stereo not given)
inactive: Potency [1] > 92 µM | outcome [19] | outcome [2] | outcome [3] | outcome [4] | Potency [5] | outcome [6] | outcome [7] | Potency [8] | Potency [9] | Potency [10] | Potency [11] | Potency [12] | Potency [13] | Potency [20] | Potency [14] | activation [16] 1.02% | max response [17] 0.308% | max response [18] -10.2%
-11.1%: max response [15]

Nc1ccc(Oc2ccc(N)cc2)cc1
inactive: Potency [1] > 92 µM | outcome [19] | outcome [2] | outcome [3] | outcome [4] | outcome [6] | outcome [7] | Potency [8] | Potency [9] | Potency [10] | Potency [11] | Potency [12] | Potency [13] | Potency [20] | Potency [14] | activation [16] 2.36% and 5.82% | max response [17] -1.7% and -2.66% | max response [18] -2.21% and -13%
-3.97% and -1.47%: max response [15]

Oc1ccc(Cl)c(Cl)c1
-0.477%: max response [15]
inactive: Potency [1] > 92 µM | outcome [19] | outcome [2] | outcome [3] | outcome [4] | Potency [5] | outcome [6] | outcome [7] | Potency [8] | Potency [9] | Potency [10] | Potency [11] | Potency [12] | Potency [13] | Potency [20] | Potency [14] | activation [16] 1.35% | max response [17] -3.58% | max response [18] -2.38%

N#C/C=C/C#N
inactive: Potency [1] > 92 µM | outcome [19] | outcome [2] | outcome [3] | outcome [4] | Potency [5] | outcome [6] | outcome [7] | Potency [20] | Potency [14] | activation [16] 5.04% | max response [17] -6.4% | max response [18] -28.1%
active: Potency [8] 15.8 µM | Potency [9] 31.6 µM | Potency [10] 31.6 µM | Potency [11] 50.1 µM | Potency [12] 20 µM | Potency [13] 39.8 µM

N#CCc1ccccc1
-0.865%: max response [15]
inactive: Potency [1] > 92 µM | outcome [19] | outcome [2] | outcome [3] | outcome [4] | Potency [5] | outcome [6] | outcome [7] | Potency [8] | Potency [9] | Potency [10] | Potency [11] | Potency [12] | Potency [13] | Potency [20] | Potency [14] | activation [16] -0.841% | max response [17] 0.0396% | max response [18] -1.59%

ClC(Cl)c1ccccc1
inactive: Potency [1] > 92 µM | outcome [19] | outcome [2] | outcome [3] | outcome [4] | Potency [5] | outcome [6] | outcome [7] | Potency [8] | Potency [9] | Potency [10] | Potency [11] | Potency [12] | Potency [13] | Potency [20] | Potency [14] | activation [16] -2.06% | max response [17] -0.698% | max response [18] -0.372%
4.33%: max response [15]

C=CCOCC1CO1 (stereo not given)
inactive: Potency [1] > 92 µM | outcome [19] | outcome [2] | outcome [3] | outcome [4] | Potency [5] | outcome [6] | outcome [7] | Potency [8] | Potency [9] | Potency [10] | Potency [11] | Potency [12] | Potency [13] | Potency [20] | Potency [14] | activation [16] -0.262% | max response [17] 11.4% | max response [18] 2.37%
2.33%: max response [15]

[C-]1=CC=CC1.[C-]1=CC=CC1.[Cl-].[Cl-].[Ti+4]
inactive: outcome [19] | outcome [2] | outcome [3] | outcome [4] | Potency [5] | Potency [14] | activation [16] 0.145% | max response [17] 0.688% | max response [18] -7.58%
